# Results published in PubChem BioAssay (NCATS).
# Values without a mark were called inactive. Records with an inconclusive call do not appear. Where a call stands in place of a potency, no number is given. Activity calls are given as the source filed them. Unless noted, calls come from the whole dose curve; as a rule, active = well fitted curve in the direction sought with a large enough effect; inconclusive = small, poorly fitted or top-dose-only effect, or another doubt; inactive = no such curve, though single readings can be large; an effect the other way counts as inactive or inconclusive.
# What was measured:
# [1] = target: Cytochrome P450 3A4 (Homo sapiens) (UniProt P08684); test: qHTS Assay for Inhibitors and Substrates of Cytochrome P450 3A4 (AID 884); note: nearly all actives have a fitted effect of over 50% in size; note: potency is the fitted concentration of half-maximal effect
# Sequence of Cytochrome P450 3A4 (Homo sapiens) (P08684 whole entry, looked up): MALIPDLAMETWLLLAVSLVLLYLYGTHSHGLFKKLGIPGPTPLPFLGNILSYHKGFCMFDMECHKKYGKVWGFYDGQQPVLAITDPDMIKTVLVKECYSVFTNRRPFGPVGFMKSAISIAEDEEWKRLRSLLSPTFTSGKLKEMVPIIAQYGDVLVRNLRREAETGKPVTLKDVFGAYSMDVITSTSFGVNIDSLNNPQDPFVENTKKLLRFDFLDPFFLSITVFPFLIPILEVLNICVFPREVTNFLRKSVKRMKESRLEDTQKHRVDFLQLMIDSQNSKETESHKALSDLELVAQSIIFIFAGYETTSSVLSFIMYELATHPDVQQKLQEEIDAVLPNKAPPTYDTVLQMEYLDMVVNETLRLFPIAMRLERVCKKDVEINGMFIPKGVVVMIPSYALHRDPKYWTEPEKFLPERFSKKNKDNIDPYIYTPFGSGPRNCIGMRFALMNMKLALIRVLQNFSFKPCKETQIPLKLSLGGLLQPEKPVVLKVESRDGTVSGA
# Outline: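 Luminescent readout of luciferin produced by CYP3A4 (20 nM) dealkylation of Luciferin-PPXE, 25 uM (its KM). NADPH-driven reaction ran 60 min at RT after 10 min compound preincubation; data scaled to 57 uM ketoconazole as 100% inhibition.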
# [2] = target: Cytochrome P450 3A4 (Homo sapiens) (UniProt P08684); test: qHTS Assay for Activators of Cytochrome P450 3A4 (AID 885); note: nearly all actives have a fitted effect of over 65% in size
# Outline: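 CYP3A4 activity: Luciferin-PPXE O-dealkylation, 25uM substrate, 200mM KPO4, RT throughout. Read-out is luciferase luminescence; higher values reflect activation.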
# [3] = Confirmation and Secondary Assay for Modulators of Hemoglobin Beta Chain Splicing at IVS2 654 locus (AID 910);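 note: HeLa cells stably carrying EGFP split by mutant beta-globin IVS2-654 intron; per-well total GFP intensity by laser scanning cytometry after 2-day treatment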
# Outline: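 Readout: per-well total peak green fluorescence (488 nm ex, 500–520 nm em) from objects 5–250 µm, reflecting correct splicing of an EGFP-654 reporter. Compounds were applied for 2 days at 37 °C to overnight-plated HeLa EGFP-654 cells; controls were DMSO and 500 nM IVS2-654 PNA.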
# [4] = Confirmation and Secondary Assay for Modulators of Hemoglobin Beta Chain Splicing at IVS2 705 locus (AID 930);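 note: HeLa cells stably expressing the EGFP-705 splicing reporter; GFP fluorescence per well restored by corrected splicing of the IVS2-705 intron in EGFP; series mostly up to about 46 µM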
# Outline: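 Per-well GFP, captured at 1 x 8 µm resolution with 488 nm excitation, served as the read-out for HeLa EGFP-705 cells incubated 2 days with test compound versus DMSO.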
# [5] = target: Cytochrome P450 2D6 (Homo sapiens) (UniProt P10635); test: qHTS Assay for Inhibitors and Substrates of Cytochrome P450 2D6 (AID 891);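 note: luciferin methyl ether substrate demethylated by CYP2D6 with NADPH regeneration; nearly all actives have a fitted effect of over 60% in size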
# Sequence of Cytochrome P450 2D6 (Homo sapiens) (P10635 whole entry, looked up): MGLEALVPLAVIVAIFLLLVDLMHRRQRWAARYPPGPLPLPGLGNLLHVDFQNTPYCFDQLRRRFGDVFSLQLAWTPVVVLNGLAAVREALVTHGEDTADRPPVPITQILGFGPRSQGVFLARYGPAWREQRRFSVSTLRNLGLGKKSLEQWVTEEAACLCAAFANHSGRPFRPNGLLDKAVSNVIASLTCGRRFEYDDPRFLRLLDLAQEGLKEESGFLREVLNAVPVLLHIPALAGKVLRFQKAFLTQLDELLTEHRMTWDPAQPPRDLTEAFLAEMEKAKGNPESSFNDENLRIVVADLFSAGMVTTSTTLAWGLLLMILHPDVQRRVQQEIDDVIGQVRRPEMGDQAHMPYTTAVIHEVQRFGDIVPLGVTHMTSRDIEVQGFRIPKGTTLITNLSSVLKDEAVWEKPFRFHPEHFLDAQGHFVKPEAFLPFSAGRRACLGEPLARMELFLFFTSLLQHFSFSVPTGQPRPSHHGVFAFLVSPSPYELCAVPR
# Outline: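 Luminescent read-out of luciferin formed by 5 nM human CYP2D6 demethylating 30 uM Luciferin-ME EGE (Km level) over 60 min at room temperature after NADPH regeneration addition. Data normalized to full inhibition by 1.43 uM quinidine.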
# [6] = target: Guanine nucleotide-binding protein G(i) subunit alpha-1 (Homo sapiens) (UniProt P63096); test: qHTS Assay for Inhibitors of RGS12 GoLoco Motif Activity (Green Fluorophore) (AID 879);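 note: negative values mean loss of peptide binding seen as reduced polarization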
# Sequence of Guanine nucleotide-binding protein G(i) subunit alpha-1 (Homo sapiens) (P63096 whole entry, looked up): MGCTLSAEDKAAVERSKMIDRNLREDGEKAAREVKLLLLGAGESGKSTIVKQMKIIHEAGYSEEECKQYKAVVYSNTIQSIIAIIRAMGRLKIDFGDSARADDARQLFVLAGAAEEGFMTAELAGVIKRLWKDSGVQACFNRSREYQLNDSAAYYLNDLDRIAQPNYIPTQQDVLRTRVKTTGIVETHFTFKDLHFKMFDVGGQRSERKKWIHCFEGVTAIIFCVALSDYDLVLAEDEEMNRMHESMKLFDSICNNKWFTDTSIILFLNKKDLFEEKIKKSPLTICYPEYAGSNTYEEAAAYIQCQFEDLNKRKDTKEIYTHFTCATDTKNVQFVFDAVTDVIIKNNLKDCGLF
# Outline: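 A drop in FITC polarization marked displacement of the FITC-tagged RGS12 GoLoco peptide (10 nM) from Gαi1 (50 nM). Compounds were incubated 10 min at room temperature in Tris pH 7.5 buffer containing 150 mM NaCl, 0.1 mM GDP and 0.05% NP40; unlabeled peptide titration served as control.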
# [7] = qHTS Assay for Identification of Small Molecule Antagonists for NFkB Signaling Pathway (AID 895; active = well fitted inhibition curve with a large enough effect in the signal ratio, with a control signal flat, not every such curve was filed as active; the % refers to the signal ratio; note: potency is the fitted concentration of half-maximal effect)
# Outline: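 Beta-lactamase reporter read-out (460 and 530 nm emission ratio, 405 nm excitation, 2 hrs substrate loading RT) after 5 hr stimulation with 10 pM TNF alpha in compound-treated NFkB-bla ME-180 cells in low-serum medium.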
# [8] = qHTS Assay for Identification of Small Molecule Agonists for Hypoxia Response Element Signaling Pathway (AID 914; active = well fitted activation curve with a large enough effect in the signal ratio, with a control signal flat, not every such curve was filed as active; the % refers to the signal ratio); conditions: ME-180 (cervical carcinoma) HRE-bla reporter, beta-lactamase ratio, CoCl2, 17 h; hits give high values
# Outline: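 In Opti-MEM containing 0.5% dialyzed FBS and 10 mM HEPES, ME-180 HRE-bla cells received a compound titration and EC50 CoCl2. They were incubated 17 hours, then CCF4-loaded 2.5 hours at room temperature before ratio reading.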
# [9] = target: Muscarinic acetylcholine receptor M1 (Rattus norvegicus) (UniProt P08482); test: qHTS Assay for Antagonists of Acetylcholine Muscarinic M1 Receptor: Measurement of IP-One Response (AID 944); note: nearly all actives have a fitted effect of over 75% in size
# Sequence of Muscarinic acetylcholine receptor M1 (Rattus norvegicus) (P08482 whole entry, looked up): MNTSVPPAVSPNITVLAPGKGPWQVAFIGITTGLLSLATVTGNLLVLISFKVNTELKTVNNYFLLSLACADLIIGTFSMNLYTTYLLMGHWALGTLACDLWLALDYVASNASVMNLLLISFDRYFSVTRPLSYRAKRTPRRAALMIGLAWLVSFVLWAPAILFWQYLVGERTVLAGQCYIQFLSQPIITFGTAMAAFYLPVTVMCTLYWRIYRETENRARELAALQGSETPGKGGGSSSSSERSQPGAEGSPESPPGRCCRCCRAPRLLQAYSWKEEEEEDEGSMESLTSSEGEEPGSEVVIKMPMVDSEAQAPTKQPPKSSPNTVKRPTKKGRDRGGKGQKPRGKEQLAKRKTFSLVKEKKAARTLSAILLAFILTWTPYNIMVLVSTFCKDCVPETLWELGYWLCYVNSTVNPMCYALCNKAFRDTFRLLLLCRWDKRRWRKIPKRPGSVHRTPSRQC
# Outline: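 Read-out: HTRF competition between d2-IP1 and Eu-cryptate anti-IP1 antibody, emission 620 and 665 nm. Stimulus was carbachol, EC80 (200 nM), for 30 min in M1-CHO cells (rat receptor), after 10 min compound pre-treatment.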
# [10] = target: Pyruvate kinase (Leishmania mexicana) (UniProt Q27686); test: qHTS Validation Assay for Inhibitors of Leishmania Mexicana Pyruvate Kinase (AID 945)
# Sequence of Pyruvate kinase (Leishmania mexicana) (Q27686 2-499 E452W): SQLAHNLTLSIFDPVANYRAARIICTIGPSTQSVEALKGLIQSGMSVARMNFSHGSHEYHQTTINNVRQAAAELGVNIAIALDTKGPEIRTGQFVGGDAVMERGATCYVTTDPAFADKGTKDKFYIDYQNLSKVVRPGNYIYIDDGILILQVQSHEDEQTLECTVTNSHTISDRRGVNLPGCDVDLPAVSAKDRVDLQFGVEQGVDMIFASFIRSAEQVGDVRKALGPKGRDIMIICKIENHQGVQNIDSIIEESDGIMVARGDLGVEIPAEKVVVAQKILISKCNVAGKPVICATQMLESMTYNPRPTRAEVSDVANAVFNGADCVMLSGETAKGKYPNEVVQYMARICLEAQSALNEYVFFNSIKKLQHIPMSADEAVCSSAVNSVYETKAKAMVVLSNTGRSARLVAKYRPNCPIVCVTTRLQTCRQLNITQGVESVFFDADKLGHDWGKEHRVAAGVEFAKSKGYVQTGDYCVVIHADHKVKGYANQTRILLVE
# Outline: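 An endpoint luciferase assay: 0.2 nM LmPYK E451W turns over 0.5 mM PEP with 0.1 mM ADP for 1 h at room temperature, pH 7.2, before PKLight addition. Values are normalized to DMSO-only wells.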
# [11] = target: Pyruvate kinase PKM (Homo sapiens) (UniProt P14618); test: qHTS Assay for Activators of Human Muscle Pyruvate Kinase (AID 954; active = well fitted curve in the direction sought with a large enough effect, not every such curve was filed as active)
# Sequence of Pyruvate kinase PKM (Homo sapiens) (P14618 whole entry, looked up): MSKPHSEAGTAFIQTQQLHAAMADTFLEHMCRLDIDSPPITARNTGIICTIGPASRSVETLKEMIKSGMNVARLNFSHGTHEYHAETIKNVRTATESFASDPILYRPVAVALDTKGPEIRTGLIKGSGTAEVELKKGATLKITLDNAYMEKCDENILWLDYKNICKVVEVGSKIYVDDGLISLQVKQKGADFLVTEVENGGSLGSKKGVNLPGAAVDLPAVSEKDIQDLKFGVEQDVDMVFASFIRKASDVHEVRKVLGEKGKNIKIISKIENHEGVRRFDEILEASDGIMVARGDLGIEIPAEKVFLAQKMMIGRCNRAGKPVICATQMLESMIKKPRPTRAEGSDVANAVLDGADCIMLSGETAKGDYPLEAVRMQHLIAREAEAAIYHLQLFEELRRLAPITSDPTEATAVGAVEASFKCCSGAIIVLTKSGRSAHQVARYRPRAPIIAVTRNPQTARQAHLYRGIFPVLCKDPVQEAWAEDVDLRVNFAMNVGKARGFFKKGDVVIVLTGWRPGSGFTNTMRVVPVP
# Outline: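 A coupled luminescent readout tracked ATP made from ADP by purified PKM2. Final conditions included 0.1 nM enzyme, PEP and ADP at 0.5 and 0.1 mM, pH 7.2 imidazole buffer with BSA, and a one-hour room-temperature reaction.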
# [12] = target: Cytochrome P450 2C19 (Homo sapiens) (UniProt P33261); test: qHTS Assay for Inhibitors and Substrates of Cytochrome P450 2C19 (AID 899); note: nearly all actives have a fitted effect of over 60% in size
# Sequence of Cytochrome P450 2C19 (Homo sapiens) (P33261 whole entry, looked up): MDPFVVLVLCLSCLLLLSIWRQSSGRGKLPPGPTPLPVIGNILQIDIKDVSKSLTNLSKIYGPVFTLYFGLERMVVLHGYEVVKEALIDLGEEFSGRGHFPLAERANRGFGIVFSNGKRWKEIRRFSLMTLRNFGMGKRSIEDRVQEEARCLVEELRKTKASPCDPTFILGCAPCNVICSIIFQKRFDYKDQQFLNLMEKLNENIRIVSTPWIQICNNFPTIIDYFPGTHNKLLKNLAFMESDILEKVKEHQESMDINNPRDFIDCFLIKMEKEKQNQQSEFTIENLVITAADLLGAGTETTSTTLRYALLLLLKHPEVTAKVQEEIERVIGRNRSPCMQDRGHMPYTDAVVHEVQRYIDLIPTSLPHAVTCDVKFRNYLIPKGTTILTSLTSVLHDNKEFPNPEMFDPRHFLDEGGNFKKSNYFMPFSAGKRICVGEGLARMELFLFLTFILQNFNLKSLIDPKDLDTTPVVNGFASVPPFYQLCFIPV
# Outline: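 5nM enzyme + 10uM Luciferin-H EGE (=KM), 50mM KPO4; cpd pin-transferred, 10 min 37C; NADPH regen, 60 min 37C; stopped w/ luciferin detection reagent, 20 min; luminescence. Normalized to 57uM ketoconazole (AC100).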
# [13] = qHTS Assay for Identification of Small Molecule Antagonists for Thrombopoietin (TPO) Signaling Pathway (AID 918); conditions: TPO-dependent cell signaling reporter, antagonist mode; note: potency is the fitted concentration of half-maximal effect; nearly all actives have a fitted effect of over 60% in size
# Outline: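 Luminescence read-out: GPIIb-promoter luciferase in Ba/F3 cells carrying human TPO receptor. Compounds added with 26 pM TPO (EC50), 24 hrs, 37 C, 5% CO2; cells deprived of IL-3 overnight beforehand. Inhibition of signal scored.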
# [14] = target: Cytochrome P450 2C9 (Homo sapiens) (UniProt P11712); test: qHTS Assay for Inhibitors and Substrates of Cytochrome P450 2C9 (AID 883); note: nearly all actives have a fitted effect of over 60% in size
# Sequence of Cytochrome P450 2C9 (Homo sapiens) (P11712 whole entry, looked up): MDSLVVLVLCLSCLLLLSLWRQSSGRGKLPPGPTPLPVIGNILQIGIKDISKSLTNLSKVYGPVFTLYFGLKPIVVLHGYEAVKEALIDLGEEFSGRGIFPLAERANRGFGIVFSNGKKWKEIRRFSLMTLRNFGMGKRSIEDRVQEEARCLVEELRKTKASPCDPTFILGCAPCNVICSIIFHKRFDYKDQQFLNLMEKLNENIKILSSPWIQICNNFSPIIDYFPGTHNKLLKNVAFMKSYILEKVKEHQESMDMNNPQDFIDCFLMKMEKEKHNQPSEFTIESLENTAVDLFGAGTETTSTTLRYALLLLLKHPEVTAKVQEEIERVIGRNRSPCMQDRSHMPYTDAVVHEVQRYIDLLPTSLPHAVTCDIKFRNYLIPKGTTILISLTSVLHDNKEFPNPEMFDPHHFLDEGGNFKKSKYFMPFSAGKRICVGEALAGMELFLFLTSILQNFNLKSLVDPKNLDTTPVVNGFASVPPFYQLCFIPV
# Outline: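 Inhibition of CYP2C9 is scored as loss of luminescence, with 57uM sulphaphenazole defining 100% inhibition. Substrate Luciferin-H is used at 100uM, equal to its KM; enzyme at 10nM in 25mM KPO4, 60 min at 37C with NADPH regeneration.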
smiles,measurement,setting,value
CC[C@@H]1C(=O)OC[C@@H]1Cc1cncn1C,Potency,[1],12.6 µM (active)
same,outcome,[2],inactive
CCC(=O)OC1CCC2C3CCC4=CC(=O)CC[C@@]4(C)C3CC[C@]12C (some centres not stated),Potency,[3],inactive
same,outcome,[4],inactive
CCn1cc(C(=O)O)c(=O)c2cc3c(cc21)OCO3,Potency,[5],inactive
CC(Cc1ccc(O)cc1)NCC(O)c1cc(O)cc(O)c1 (configuration not stated),Potency,[3],inactive
same,outcome,[4],inactive
NCCc1c[nH]c2ccccc12,outcome,[6],inactive
same,Potency,[1],inactive
same,Potency,[7],12.6 µM (active)
same,Potency,[3],inactive
same,activation,[8],-27.7%
same,outcome,[4],inactive
same,Potency,[9],inactive
same,outcome,[10],inactive
same,outcome,[11],inactive
Nc1ccccc1N,outcome,[2],inactive
NCc1cc(=O)[nH]o1,outcome,[6],inactive
same,Potency,[12],inactive
same,Potency,[9],inactive
same,outcome,[10],inactive
same,outcome,[11],inactive
O=C(O)CCCOc1ccc(Cl)cc1Cl,Potency,[1],inactive
same,Potency,[3],inactive
same,outcome,[4],inactive
CCCCCCCCCCCCCCCC[N+](C)(C)C,Potency,[1],inactive
same,Potency,[3],inactive
same,outcome,[4],inactive
CN[C@@H]1C[C@@H](c2ccc(Cl)c(Cl)c2)c2ccccc21,outcome,[6],inactive
same,Potency,[7],8.91 µM (active)
same,Potency,[13],12.6 µM (active)
same,Potency,[9],inactive
same,outcome,[10],inactive
same,outcome,[11],inactive
C#CC1(O)CCC2C3CCC4=CC(=O)CCC4(C)C3CCC21C (configuration not stated),Potency,[1],inactive
same,Potency,[3],inactive
same,outcome,[4],inactive
NC(N)=NOCCC(N)C(=O)O (configuration not stated),outcome,[6],inactive
same,Potency,[3],inactive
same,outcome,[4],inactive
same,outcome,[10],inactive
same,outcome,[11],inactive
CNCCc1c[nH]c2ccc(O)cc12,outcome,[6],inactive
same,Potency,[1],inactive
same,Potency,[7],inactive
same,Potency,[9],inactive
same,outcome,[10],inactive
same,outcome,[11],inactive
O=c1cccc2n1CC1CNC[C@H]2C1,Potency,[14],inactive
same,outcome,[2],inactive
same,Potency,[5],inactive
same,Potency,[12],inactive
